Measurements from PubChem BioAssay (NCI).
The panel holds about 83,000 compounds, 20% with a hit somewhere; the sample as a whole holds those more often.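 48-hour exposure, single concentration, 96-well plates; percent growth endpoint where 0 means no net growth. Active: below 10.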 A number with no mark means an inactive call. Active and inactive are the calls of the source.

Assays:
Assay in all cases: NCI-60 one-dose screen, 48 h (100 = growth as untreated, 0 = no growth, -100 = all killed)
Conditions in all cases: 10 µM unless noted
HCT-15 colon = test system: HCT-15 colon
HT29 colon = test system: HT29 colon
SNB-75 CNS = test system: SNB-75 CNS
SNB-19 CNS = test system: SNB-19 CNS
U251 CNS = test system: U251 CNS
SK-MEL-5 melanoma = test system: SK-MEL-5 melanoma
UACC-62 melanoma = test system: UACC-62 melanoma
LOX IMVI melanoma = test system: LOX IMVI melanoma
SK-MEL-28 melanoma = test system: SK-MEL-28 melanoma
SK-MEL-2 melanoma = test system: SK-MEL-2 melanoma
EKVX NSCLC = test system: EKVX NSCLC
SN12C renal = test system: SN12C renal
UO-31 renal = test system: UO-31 renal
TK-10 renal = test system: TK-10 renal
ACHN renal = test system: ACHN renal
CAKI-1 renal = test system: CAKI-1 renal
A498 renal = test system: A498 renal
CCRF-CEM leukemia = test system: CCRF-CEM leukemia
MOLT-4 leukemia = test system: MOLT-4 leukemia
PC-3 prostate = test system: PC-3 prostate

| SMILES | growth (HCT-15 colon) | growth (HT29 colon) | growth (SNB-75 CNS) | growth (SNB-19 CNS) | growth (U251 CNS) | growth (SK-MEL-5 melanoma) | growth (UACC-62 melanoma) | growth (LOX IMVI melanoma) | growth (SK-MEL-28 melanoma) | growth (SK-MEL-2 melanoma) | growth (EKVX NSCLC) | growth (SN12C renal) | growth (UO-31 renal) | growth (TK-10 renal) | growth (ACHN renal) | growth (CAKI-1 renal) | growth (A498 renal) | growth (CCRF-CEM leukemia) | growth (MOLT-4 leukemia) | growth (PC-3 prostate) |
| --- | --- | --- | --- | --- | --- | --- | --- | --- | --- | --- | --- | --- | --- | --- | --- | --- | --- | --- | --- | --- |
| Brc1ccc(-c2csc(Nc3ccccn3)n2)cc1 | 138% | 97.8% | 93.4% | 99.4% | 166% | 75.5% | 75.5% | 214% | 149% | 69.8% | 70% | 95.7% | 75.8% | 101% | 217% | 84.2% | 91.3% | 74.8% | 82.6% | – |
| COc1cc2c(cc1O)CC[C@@H]1[C@@H]2CC[C@]2(C)[C@@H](OCCCN(C)C)CC[C@@H]12 | -54.6% (active) | -90.8% (active) | -65.4% (active) | -20.6% (active) | -74.2% (active) | – | – | – | – | -85.9% (active) | 0.0282% (active) | – | -79.6% (active) | -6.67% (active) | -62.8% (active) | 10.9% | -53.6% (active) | -7.19% (active) | -21.1% (active) | -18.6% (active) |
| O=C1/C(=C/c2ccccc2O)N=C2SCCCN12 | 97% | 103% | 70.6% | 90.8% | 98.6% | – | – | 96.5% | – | 95.6% | 81.8% | – | 84% | 109% | 98.4% | 85.1% | 85.7% | 131% | 115% | 88.2% |
| NC(=NCCCOc1ccc(Cl)cc1)Nc1ccc(Cl)cc1 | 56% | 1.24% (active) | 44.8% | 19.3% | 41.2% | – | – | 40.3% | – | 24.1% | 44.4% | – | 37% | 45.8% | 2.74% (active) | 19.3% | -12% (active) | 6.02% (active) | 4.83% (active) | 26.7% |
| CCOC(=O)c1sc(Nc2ccc(Cl)cc2)nc1C | 13.1% | 4.65% (active) | -11.2% (active) | 37% | 13.5% | – | – | – | – | -0.883% (active) | 7.71% (active) | – | -9.64% (active) | 26.5% | 14.3% | 10.4% | -32.9% (active) | 17.8% | 10.7% | 14.2% |
| CC/C=C\C[C@H]1C/C=C2/C(=O)C=C[C@H]2C/C=C\CCCC(=O)O1 | 29.8% | 6.12% (active) | 38.6% | 40.3% | 10.4% | – | – | 6.07% (active) | – | 21.4% | 45% | – | 55.5% | 29.6% | -67.7% (active) | 25.2% | 79.5% | -6.1% (active) | 14.3% | 36% |
| COc1cccc2c1C(=O)c1c(O)c3c(c(O)c1C2=O)C[C@](O)(C(=O)CO)C[C@H]3O[C@@H]1C[C@@H](NC(=O)CCCCCN(C)C2(c3ccc(F)cc3)CC3CCC2C3)[C@H](O)[C@@H](C)O1 (some centres not stated) | 0.779% (active) | -55.5% (active) | 41.3% | 10.4% | -100% (active) | – | – | – | – | 73.5% | 33.9% | – | 62.8% | 68.7% | -77.4% (active) | 52.6% | 54.6% | -22.2% (active) | -27.7% (active) | -82.7% (active) |
| Cc1ccccc1COc1ccc(-c2ccnn2-c2ccc(Cl)cc2)cc1 | 39.9% | 17.6% | 60.7% | 62% | 46% | 66.6% | 60.7% | 64.3% | 69.4% | 39.2% | 77% | 67.6% | 74.4% | 83.8% | 77.6% | 59.7% | 57.5% | 42.4% | 26.3% | – |
| COc1ccc(CN2c3ccccc3Sc3ccccc32)c(C(F)(F)F)c1 | 37.3% | 2.45% (active) | 7.8% (active) | 32.7% | 20.6% | – | – | 54.7% | – | 3.52% (active) | 49.9% | – | 45.6% | 65.5% | 48.7% | 32.5% | 4.16% (active) | 10.5% | 24% | 26.9% |
| COc1ccc2[nH]cc(-c3noc(C(=O)c4cn(C)c5ccc(F)cc45)n3)c2c1 | 94.4% | 109% | 74.6% | 96% | 101% | 92.5% | 88.2% | 93.2% | 105% | 94.7% | 76.9% | 93% | 67.9% | 113% | 88.4% | 81.5% | 95.8% | 99.2% | 95.4% | – |
| COc1ccc2c(c1)C(=O)/C(=C/c1ccccn1)CC2 | 68.5% | 43.3% | 75.8% | 76.1% | 69.3% | – | – | 44.5% | – | 81.3% | 92.5% | – | 90% | 55.7% | 54.1% | 74.4% | 120% | -6.73% (active) | 21.5% | 87.6% |
| COc1cccc(-c2nc(SCC(=O)Nc3ccc(C(=O)/C=C/c4ccc(OC)c(OC)c4)cc3)[nH]c(=O)c2C#N)c1 | 83.6% | 102% | 71.8% | 76.3% | 85.3% | – | – | 81.4% | – | 96.6% | 87.7% | – | 79.3% | 109% | 86.6% | 88.4% | – | 90% | 74.8% | 100% |
| COc1ccc2c(c1)CC/C(=C\c1cncc(Br)c1)C2=O | 94.7% | 79.7% | 120% | 90.7% | 85.9% | – | – | 88.3% | – | 95.1% | 99.2% | – | 96.5% | 85% | 84.9% | 86.6% | 96.5% | 13.5% | 83.5% | 92.7% |
| Cc1cc(C)c2nc3nc(C)cc(C)c3c(N)c2c1 | 16.4% | 18% | 52.7% | 35.3% | 15.3% | 26.8% | 41.8% | 7.77% (active) | 38.7% | 30.4% | 28.1% | 24.9% | -1.17% (active) | 41.4% | 5.3% (active) | 10.4% | 47% | – | – | – |
| COc1ccc(Nc2c3c4c(cccc4[nH]c2=O)C(=O)c2ccccc2-3)cc1 | -4.37% (active) | -32.1% (active) | 0.39% (active) | 25.8% | 3.3% (active) | -42.3% (active) | 38.3% | 23.9% | 71.1% | 40.2% | 42.3% | 40% | 30.3% | 28.6% | 24.2% | 11.7% | 23% | -0.546% (active) | – | – |
| C#CCOc1ccc2ncnc(NCc3cccc(NC(=O)CCl)c3)c2c1 | 22.6% [8.25 µM] | 19.9% [8.25 µM] | 55.7% [8.25 µM] | 37.8% [8.25 µM] | -19.2% [8.25 µM] (active) | 23.8% [8.25 µM] | 31.8% [8.25 µM] | 46.7% [8.25 µM] | 58.1% [8.25 µM] | 39.7% [8.25 µM] | 65.6% [8.25 µM] | 25.8% [8.25 µM] | 84.9% [8.25 µM] | 74.1% [8.25 µM] | 39.5% [8.25 µM] | 73.3% [8.25 µM] | 77.9% [8.25 µM] | 4.16% [8.25 µM] (active) | – | – |
| Cc1nc(Nc2ccc(F)c(Cl)c2)sc1C(=O)O | 11.3% | 3.5% (active) | -13.4% (active) | 26.2% | 8.16% (active) | – | – | 2.1% (active) | – | 10.7% | 8.63% (active) | – | -8.39% (active) | 21% | 11.2% | 8.86% (active) | -26.2% (active) | 9.7% (active) | 6.93% (active) | 7.92% (active) |
